Molecules are shown by their SMILES. In all, about 310,000 compounds went through this assay and about 3,600 (1.2%) were called active.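 Rule for the calls: active = ratio plate-corrected score three or more library SD toward inhibition, starting fluorescence score within five deviations; inactive = the rest.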 The sample as a whole holds a higher share of actives than the screen did.

The experiment deals with Anoctamin-1 (Mus musculus) (UniProt Q8BHY3). Briefly: blockers of mouse ANO1 Ca-activated Cl channel – cell-based, HTS, primary screen (AID 588511).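 For normalized B-score (activity score, 25-100; higher = stronger inhibition): score derived from kinetic fluorescence span divided by baseline fluorescence per well.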 The note with it: HEK293 TMEM16A/YFP iodide influx fluorescence, ionomycin; at 10 µM.
Chain of Anoctamin-1 (Mus musculus) (Q8BHY3 whole entry, looked up): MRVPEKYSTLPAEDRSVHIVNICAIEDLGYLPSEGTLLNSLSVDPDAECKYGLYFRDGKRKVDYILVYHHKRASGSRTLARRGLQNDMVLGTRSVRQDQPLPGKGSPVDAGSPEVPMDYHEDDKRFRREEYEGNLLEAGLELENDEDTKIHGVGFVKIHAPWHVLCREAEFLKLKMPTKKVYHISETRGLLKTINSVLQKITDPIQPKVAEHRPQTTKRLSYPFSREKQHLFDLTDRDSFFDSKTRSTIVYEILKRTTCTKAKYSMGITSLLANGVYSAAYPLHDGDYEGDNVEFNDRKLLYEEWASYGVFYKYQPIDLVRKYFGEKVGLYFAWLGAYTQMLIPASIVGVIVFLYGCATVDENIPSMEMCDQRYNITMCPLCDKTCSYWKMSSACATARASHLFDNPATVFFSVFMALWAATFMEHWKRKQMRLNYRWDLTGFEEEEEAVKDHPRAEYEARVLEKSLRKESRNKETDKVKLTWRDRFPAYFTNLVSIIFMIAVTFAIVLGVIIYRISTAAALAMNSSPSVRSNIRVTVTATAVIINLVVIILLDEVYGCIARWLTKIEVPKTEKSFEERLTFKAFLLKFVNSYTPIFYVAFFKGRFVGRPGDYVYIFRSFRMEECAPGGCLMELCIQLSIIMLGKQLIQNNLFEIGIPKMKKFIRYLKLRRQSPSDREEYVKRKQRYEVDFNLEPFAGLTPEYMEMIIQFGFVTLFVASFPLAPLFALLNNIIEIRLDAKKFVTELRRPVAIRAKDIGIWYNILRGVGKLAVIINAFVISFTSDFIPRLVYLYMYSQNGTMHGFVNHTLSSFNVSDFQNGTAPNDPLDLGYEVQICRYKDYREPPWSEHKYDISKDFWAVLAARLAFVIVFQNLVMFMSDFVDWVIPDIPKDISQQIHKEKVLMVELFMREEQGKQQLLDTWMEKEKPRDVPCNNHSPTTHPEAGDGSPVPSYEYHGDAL
For `CCCCCCCCCCCCn1ccc(=N)cc1`, the normalized B-score (activity score, 25-100; higher = stronger inhibition) is 25 (active). For `CCCCCn1c(=O)c(C(=O)NCc2ccccc2)c(O)c2ccccc21`, the normalized B-score (activity score, 25-100; higher = stronger inhibition) entry is “inactive”. With `O=c1[nH]c(=O)n(-c2ccccc2)c(O)c1C=NC12CN3CN(CN(C3)C1)C2`, the normalized B-score (activity score, 25-100; higher = stronger inhibition) entry was “inactive”. For `c1ccc(CCNC2CCCCCC2)cc1` the value was “inactive”. Then `CC1(C)C(c2ccccc2)=NC(c2cccnc2)=[N+]1[O-]`, with “inactive”; and `CCN(CC)C(=O)c1ccc(NC(=O)c2cc(-n3cnnc3)ccc2Cl)cc1`, with 100 (active); and `COc1ccc(-c2nn(CCC#N)cc2C(=O)Nc2ccc(C(C)=O)cc2)cc1`, with “inactive”. Then `CCN(CC)P(=O)(Oc1cccc(C)c1)N(CC)CC`, with “inactive”; and `CCCCn1c(=O)c(C(=O)Nc2ccccc2Cl)c(O)c2ccccc21`, with “inactive”.

As to `COc1ccccc1NC(=O)N1C[C@@H]2C[C@@H](C1)c1cccc(=O)n1C2`, the normalized B-score (activity score, 25-100; higher = stronger inhibition) result is “inactive”. Consider `CCN(CC)C(=O)c1ccc(NC(=O)c2sccc2-c2ccccc2)cc1`, for which the normalized B-score (activity score, 25-100; higher = stronger inhibition) result was “inactive”.

On to `CCCCCn1c(=O)c(C(=O)NCc2ccccn2)c(O)c2ccccc21`, for which the normalized B-score (activity score, 25-100; higher = stronger inhibition) is 25 (active).

Regarding `CCOC(=O)C1CN(C)CCC1=O` (stereo not given), the normalized B-score (activity score, 25-100; higher = stronger inhibition) entry was “inactive”.

Turning to `COc1ccc(-n2c(-c3ccccc3)nc3ccccc3c2=O)cc1`, the normalized B-score (activity score, 25-100; higher = stronger inhibition) entry is “inactive”. Take `O=[N+]([O-])c1ccc(C2C3C(c4ccccc4)=NC4(CCCCC4)N32)cc1` (stereo not given): the normalized B-score (activity score, 25-100; higher = stronger inhibition) entry was “inactive”. As to `CCOc1cccc(=NC2CCCCC2)c2c(C)[nH]c(C)c12`, the normalized B-score (activity score, 25-100; higher = stronger inhibition) is 25 (active). For `CN(C)S(=O)(=O)c1cc(C(=O)N2CCC(C(=O)O)(c3ccccc3)CC2)ccc1Cl` the value was “inactive”; for `O=C(Cn1c(=O)n(CC2CS2)c2ccccc21)N1CCCCC1` (stereo not given), “inactive”; for `Nc1ccc(C(=O)N/N=C2/CN3CCC2CC3)cc1`, “inactive”.

Consider `Cc1ccc(P(=S)(c2ccc(C)o2)N2CCOCC2)o1`, for which the normalized B-score (activity score, 25-100; higher = stronger inhibition) entry was “inactive”.

The values above are taken from PubChem BioAssay AID588511 (Johns Hopkins Ion Channel Center, 2011).
